{"source": "PubChem BioAssay AID493065", "about": "(National Center for Advancing Translational Sciences (NCATS), 2011)", "test": "Parental Cell Counter Screen Assay for Epigenetic Modulators: Hit Validation", "details": "mouse c127i parental cells, 30 h; Potency: fluorescent cell count; fluorescent cell count: active compounds read high, concentration not given here", "source_text": "NIH Molecular Libraries Screening Centers Network [MLSCN] NIH Chemical Genomics Center [NCGC] MLSCN Grant: 1 X01 MH079860-01 Assay Provider: Elisabeth D. Martinez, University of Texas SW Medical Center NCGC Assay Overview: This assay is a counter screen for the Locus Derepression (LDR) assay (PubChem AID 1865). The LDR assay detects the derepression of a GFP reporter that is stably integrated in a region of the genome of murine c127i mammary cells that is presumably silenced. Compounds that cause derepression of the locus to express GFP are identified by enumerating GFP positive cells using a laser-scanning microplate cytometer. […] Compounds active in the parental c127i cells are likely fluorescent.\nNCGC Assay Protocol Summary: Three hundred cells in 5 uL per well were dispensed into black, clear-bottom 1536-well plates. Twenty-three nL compound was transferred to the assay plate and cells were incubated 30 hours at 37 C. Medium was removed, cells were washed two times with PBS, and fluorescent cells were enumerated as objects between the sizes of 20 to 120 um width and depth using a laser-scanning microplate imager (Acumen Explorer Ex3, TTP Labtech). For further details, see Johnson, RL, Huang, W, Jadhav, A, Austin, CP, Inglese, J, Martinez, ED (2008). A quantitative high-throughput screen identifies potential epigenetic modulators of gene expression. Anal Biochem 375: 237-48.", "note": "Some of the results follow. Results filed as inconclusive are left out. Unmarked numbers belong to inactive results. The source made the active and inactive calls. Calls come from the whole dose curve; as a rule, active = well fitted activation curve with a large enough effect; inconclusive = small, poorly fitted or top-dose-only effect; inactive = flat fitted curve, though single readings scatter.", "data": [{"smiles": "Cc1ccc(/C=N/NC(=S)Nc2cccc(S(=O)(=O)N(C)C)c2)o1", "values": [{"measurement": "fluorescent cell count", "result": 2, "unit": "%"}]}, {"smiles": "Cc1cccn2c(=O)c(/C=C3\\SC(=S)N(CC(C)C)C3=O)c(NCCCOC(C)C)nc12", "values": [{"measurement": "Potency", "result": "2.51 µM (active)"}]}]}
